In ChEMBL document CHEMBL3988442, “University of Dundee, Small-Polar-MMV Screening Library” (2021):
For some of these results: Measured potencies and affinities stand elsewhere.

How the values were obtained:
Set-up in all cases: scale not given: direction of the effect not stated beside the values
[1] = target: Protein translocase subunit SecA (Escherichia coli (strain K12)) (UniProt P10408); assay: Assay to Identify E. coli SecA ATPase Inhibitors; format: functional; details: 30 µM
[2] = target: T1, Ubiquitin-activating enzyme e1, putative (Leishmania donovani (strain BPK282A1)) (UniProt E9BSI1); assay: Leishmania donovani Ubiquitin Activating Enzyme (LdE1); format: functional; details: 30 µM
T1 sequence (whole entry): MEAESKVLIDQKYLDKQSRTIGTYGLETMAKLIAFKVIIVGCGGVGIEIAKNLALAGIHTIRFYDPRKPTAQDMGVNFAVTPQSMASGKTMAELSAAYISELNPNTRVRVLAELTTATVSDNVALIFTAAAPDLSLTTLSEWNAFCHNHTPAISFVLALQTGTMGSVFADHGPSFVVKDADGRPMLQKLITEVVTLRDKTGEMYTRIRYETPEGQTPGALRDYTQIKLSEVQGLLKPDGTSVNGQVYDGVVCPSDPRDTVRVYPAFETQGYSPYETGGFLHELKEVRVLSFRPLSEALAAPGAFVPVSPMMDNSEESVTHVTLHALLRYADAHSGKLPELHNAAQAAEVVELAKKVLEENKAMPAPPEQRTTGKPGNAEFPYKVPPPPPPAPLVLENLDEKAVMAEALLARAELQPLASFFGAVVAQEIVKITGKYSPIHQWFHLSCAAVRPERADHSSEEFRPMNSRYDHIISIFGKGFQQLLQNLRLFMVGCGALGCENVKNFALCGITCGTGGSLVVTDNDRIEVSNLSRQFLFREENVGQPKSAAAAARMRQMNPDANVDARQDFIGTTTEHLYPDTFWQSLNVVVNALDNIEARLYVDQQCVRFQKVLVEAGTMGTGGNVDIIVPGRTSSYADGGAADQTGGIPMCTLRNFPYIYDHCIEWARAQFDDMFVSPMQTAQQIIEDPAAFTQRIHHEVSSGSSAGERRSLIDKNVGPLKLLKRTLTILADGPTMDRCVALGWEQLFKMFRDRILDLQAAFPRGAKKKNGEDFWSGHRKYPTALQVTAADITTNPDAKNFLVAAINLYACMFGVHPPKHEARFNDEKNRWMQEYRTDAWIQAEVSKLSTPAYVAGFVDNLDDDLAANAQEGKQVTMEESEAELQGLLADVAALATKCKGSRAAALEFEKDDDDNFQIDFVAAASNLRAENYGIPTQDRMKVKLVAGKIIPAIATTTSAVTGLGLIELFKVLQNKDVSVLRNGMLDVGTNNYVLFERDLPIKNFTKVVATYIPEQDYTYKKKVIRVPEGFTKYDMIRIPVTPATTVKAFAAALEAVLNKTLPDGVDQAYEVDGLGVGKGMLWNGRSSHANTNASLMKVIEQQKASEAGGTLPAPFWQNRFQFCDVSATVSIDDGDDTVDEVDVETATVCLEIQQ

[3] = target: AMP-activated protein kinase, AMPK (Homo sapiens) (UniProt P54646+O43741+P54619+Q9UGJ0+Q9Y478+Q13131+Q9UGI9); assay: AMP-dependent Kinase enzyme assay. An in vitro enzyme assay that detects ADP turnover that is directly proportional to AMPK activity. This uses naive AMPK that is activated during the assay with MK-8722; format: functional; details: 30 µM
[4] = target: Sialic acid-binding Ig-like lectin 9 (Homo sapiens) (UniProt Q9Y336); assay: Hs-Siglec9 ALPHAscreen SOP 20170721; details: 10 µM
Chain of Sialic acid-binding Ig-like lectin 9 (Homo sapiens) (Q9Y336 whole entry): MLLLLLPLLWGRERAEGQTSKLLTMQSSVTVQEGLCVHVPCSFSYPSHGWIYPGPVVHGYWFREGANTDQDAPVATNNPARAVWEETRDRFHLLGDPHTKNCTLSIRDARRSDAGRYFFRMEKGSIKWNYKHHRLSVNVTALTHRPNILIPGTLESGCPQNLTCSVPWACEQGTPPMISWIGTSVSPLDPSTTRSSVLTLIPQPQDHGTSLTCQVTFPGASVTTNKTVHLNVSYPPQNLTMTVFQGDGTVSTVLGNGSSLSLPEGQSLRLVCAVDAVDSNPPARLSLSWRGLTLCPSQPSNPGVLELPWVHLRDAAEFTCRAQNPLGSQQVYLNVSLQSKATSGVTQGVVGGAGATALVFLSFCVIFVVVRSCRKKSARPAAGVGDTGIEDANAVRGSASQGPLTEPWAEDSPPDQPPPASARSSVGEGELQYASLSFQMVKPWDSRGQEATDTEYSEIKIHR

Trypanosoma cruzi = assay: Trypanosoma cruzi phosphomannomutase and mannose-1-phosphate guanylyltransferase assay; format: functional; details: 10 µM
[5] = target: T2, Arginase-2, mitochondrial (Homo sapiens) (UniProt P78540); assay: in vitro enzyme assay to detect the production of urea directly proportional to the activity of Arginase II; format: functional; details: 33.3 µM; also: in the data most compounds retested in dose-response had high values
T2 sequence (whole entry): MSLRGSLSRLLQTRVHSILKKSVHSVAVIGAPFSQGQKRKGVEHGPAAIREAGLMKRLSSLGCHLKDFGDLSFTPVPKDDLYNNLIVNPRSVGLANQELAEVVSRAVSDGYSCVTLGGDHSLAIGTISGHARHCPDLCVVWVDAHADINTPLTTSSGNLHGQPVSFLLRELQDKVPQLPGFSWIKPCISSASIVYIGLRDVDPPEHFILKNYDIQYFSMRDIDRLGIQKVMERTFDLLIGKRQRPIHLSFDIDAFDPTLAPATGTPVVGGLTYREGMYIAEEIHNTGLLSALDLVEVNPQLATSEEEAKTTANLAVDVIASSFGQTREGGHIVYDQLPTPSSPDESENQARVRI

[6] = target: T3, Proteasome subunit beta (Trypanosoma cruzi) (UniProt O96673); assay: Trypanosoma cruzi proteasome chymotrypsin-like activity (TcProtChymo) assay.; also: in the data most compounds retested in dose-response had high values; format: functional; details: 9.37 µM
T3 sequence (whole entry): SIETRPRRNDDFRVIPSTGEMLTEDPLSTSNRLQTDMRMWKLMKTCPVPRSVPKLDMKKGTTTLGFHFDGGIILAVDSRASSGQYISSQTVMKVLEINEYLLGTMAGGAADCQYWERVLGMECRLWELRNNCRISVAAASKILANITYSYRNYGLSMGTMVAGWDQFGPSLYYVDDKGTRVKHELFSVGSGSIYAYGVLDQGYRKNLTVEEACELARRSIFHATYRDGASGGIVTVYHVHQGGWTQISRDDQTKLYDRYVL

Homo sapiens = organism: Homo sapiens; assay: To identify inhibition of the IFN signalling (Jak-Stat) pathway via expression of an eGFP reporter gene under the control of an IFN-stimulated response element (ISRE) containing MxA promoter.; format: functional; details: 30 µM
[7] = target: T4, Tyrosyl-tRNA synthetase, putative (Trypanosoma cruzi (strain CL Brener)) (UniProt Q4DSP6); assay: Trypanosoma cruzi tyrosyl tRNA synthetase (TcYRS) _High Tyrosine SOP; format: functional; details: 30 µM; also: in the data most compounds retested in dose-response had high values
T4 sequence (whole entry): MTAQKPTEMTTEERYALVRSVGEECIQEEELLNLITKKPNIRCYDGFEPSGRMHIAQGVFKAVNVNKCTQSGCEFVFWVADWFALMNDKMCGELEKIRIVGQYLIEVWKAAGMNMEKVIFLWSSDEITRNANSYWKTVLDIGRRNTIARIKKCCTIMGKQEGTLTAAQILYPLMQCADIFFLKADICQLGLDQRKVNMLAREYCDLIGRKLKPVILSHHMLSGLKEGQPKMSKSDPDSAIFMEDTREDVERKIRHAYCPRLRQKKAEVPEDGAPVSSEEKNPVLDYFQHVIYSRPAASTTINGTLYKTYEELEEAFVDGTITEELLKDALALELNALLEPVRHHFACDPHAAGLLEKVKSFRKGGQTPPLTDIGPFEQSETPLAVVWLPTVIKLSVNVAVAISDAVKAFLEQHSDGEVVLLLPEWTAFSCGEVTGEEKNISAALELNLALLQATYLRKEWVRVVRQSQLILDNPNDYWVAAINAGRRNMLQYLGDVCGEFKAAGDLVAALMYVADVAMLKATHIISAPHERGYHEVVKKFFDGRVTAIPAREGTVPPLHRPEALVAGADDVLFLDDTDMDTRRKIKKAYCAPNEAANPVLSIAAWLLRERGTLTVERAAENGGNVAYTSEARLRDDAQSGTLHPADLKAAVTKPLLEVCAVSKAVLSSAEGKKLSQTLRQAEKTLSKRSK

[8] = target: T4, Tyrosyl-tRNA synthetase, putative (Trypanosoma cruzi (strain CL Brener)); assay: Trypanosoma cruzi tyrosyl tRNA synthetase (TcYRS) SOP; format: functional; details: 30 µM
[9] = target: Chromo domain-containing protein 1 (Saccharomyces cerevisiae (strain ATCC 204508 / S288c) (Baker's yeast)) (UniProt P32657); assay: ScCHD-1 Enzyme Inhibition Assay; format: functional; details: 30 µM; also: in the data most compounds retested in dose-response had high values
Chain of Chromo domain-containing protein 1 (Saccharomyces cerevisiae (strain ATCC 204508 / S288c) (Baker's yeast)) (P32657 whole entry, the tested form may be a part): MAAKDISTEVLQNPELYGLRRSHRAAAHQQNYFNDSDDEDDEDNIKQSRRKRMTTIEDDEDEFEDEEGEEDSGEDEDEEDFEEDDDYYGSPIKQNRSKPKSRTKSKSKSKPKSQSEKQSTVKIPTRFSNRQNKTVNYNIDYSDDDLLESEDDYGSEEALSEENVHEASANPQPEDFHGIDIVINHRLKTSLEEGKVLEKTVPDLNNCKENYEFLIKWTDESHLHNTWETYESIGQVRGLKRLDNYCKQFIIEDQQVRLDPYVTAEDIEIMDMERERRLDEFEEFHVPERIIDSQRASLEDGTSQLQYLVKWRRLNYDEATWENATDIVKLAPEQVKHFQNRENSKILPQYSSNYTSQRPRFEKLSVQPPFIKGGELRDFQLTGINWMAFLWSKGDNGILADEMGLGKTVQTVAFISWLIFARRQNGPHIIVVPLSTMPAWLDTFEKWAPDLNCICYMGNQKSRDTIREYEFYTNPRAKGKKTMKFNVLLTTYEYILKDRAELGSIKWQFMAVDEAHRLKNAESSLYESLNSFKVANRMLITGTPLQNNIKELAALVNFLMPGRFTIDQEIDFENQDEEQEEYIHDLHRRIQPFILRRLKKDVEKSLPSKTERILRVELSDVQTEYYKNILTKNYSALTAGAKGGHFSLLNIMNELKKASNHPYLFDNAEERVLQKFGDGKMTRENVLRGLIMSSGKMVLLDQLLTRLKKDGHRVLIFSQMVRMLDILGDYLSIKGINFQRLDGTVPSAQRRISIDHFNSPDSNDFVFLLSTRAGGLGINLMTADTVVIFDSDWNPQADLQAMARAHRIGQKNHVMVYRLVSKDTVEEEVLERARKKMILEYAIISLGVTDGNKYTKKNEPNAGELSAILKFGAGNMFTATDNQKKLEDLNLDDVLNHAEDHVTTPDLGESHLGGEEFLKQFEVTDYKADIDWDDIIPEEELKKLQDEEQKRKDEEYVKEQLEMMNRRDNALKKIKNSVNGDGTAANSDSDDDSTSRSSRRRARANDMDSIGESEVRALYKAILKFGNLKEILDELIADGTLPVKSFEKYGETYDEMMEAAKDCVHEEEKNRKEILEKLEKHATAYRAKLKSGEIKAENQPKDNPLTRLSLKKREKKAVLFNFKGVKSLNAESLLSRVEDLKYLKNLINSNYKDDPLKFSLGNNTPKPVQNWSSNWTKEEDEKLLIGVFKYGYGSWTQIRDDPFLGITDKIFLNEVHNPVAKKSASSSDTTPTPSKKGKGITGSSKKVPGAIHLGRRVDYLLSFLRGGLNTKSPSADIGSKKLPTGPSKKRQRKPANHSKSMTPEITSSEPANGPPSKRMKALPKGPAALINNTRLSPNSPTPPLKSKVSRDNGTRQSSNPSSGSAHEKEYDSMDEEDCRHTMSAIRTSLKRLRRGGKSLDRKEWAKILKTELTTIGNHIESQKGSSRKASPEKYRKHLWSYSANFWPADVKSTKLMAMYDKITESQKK

Chain of Protein translocase subunit SecA (Escherichia coli (strain K12)) (P10408 whole entry): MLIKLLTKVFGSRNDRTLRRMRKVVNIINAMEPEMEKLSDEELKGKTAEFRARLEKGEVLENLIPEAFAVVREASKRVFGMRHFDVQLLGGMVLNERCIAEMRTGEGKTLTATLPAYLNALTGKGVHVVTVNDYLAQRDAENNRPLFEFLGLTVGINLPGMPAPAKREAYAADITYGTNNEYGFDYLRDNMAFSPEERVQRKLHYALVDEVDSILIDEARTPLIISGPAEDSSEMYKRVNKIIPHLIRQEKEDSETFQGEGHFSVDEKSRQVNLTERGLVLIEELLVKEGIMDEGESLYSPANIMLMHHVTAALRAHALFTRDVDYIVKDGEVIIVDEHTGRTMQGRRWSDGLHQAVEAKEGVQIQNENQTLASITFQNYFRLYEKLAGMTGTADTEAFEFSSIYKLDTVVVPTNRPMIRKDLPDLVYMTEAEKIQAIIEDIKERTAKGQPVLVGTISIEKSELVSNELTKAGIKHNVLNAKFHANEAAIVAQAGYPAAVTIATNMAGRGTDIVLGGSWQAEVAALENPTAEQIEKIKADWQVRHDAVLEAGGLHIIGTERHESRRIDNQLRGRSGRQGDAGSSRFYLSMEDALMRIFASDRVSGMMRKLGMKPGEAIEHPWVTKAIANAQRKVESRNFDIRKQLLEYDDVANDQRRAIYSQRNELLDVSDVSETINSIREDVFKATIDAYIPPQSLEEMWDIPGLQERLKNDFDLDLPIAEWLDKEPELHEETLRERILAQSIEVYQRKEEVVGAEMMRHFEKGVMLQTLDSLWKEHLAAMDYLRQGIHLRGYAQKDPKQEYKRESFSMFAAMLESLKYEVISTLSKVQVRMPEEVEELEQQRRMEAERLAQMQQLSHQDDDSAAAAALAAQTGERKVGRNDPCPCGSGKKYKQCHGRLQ

Structure (SMILES)	Percent Effect [1]	Percent Effect [2]	Percent Effect [3]	Percent Effect [4]	Percent Effect (Trypanosoma cruzi)	Percent Effect [5]	Percent Effect [6]	Percent Effect (Homo sapiens)	Percent Effect [7]	Percent Effect [8]	Percent Effect [9]
CNC(=O)CS(=O)(=O)C1CCN(S(=O)(=O)c2c(F)cccc2F)CC1	-2.05%	-2.74%	6.92%	0.634%	5.68%	-1.82%	3.9%	-17.8%	1.07%	0%	-1.05%
CCN(Cc1ccc2c(c1)OCCO2)C(=O)NC(C)Cn1ccnc1 (stereo not given)	-0.244%	23.4%	-1.99%	-9.3%	-9.74%	3.56%	10.8%	19.8%	3.88%	9.76%	-7.71%
COc1ccc(CNC(=O)NC2CCC(O)CC2)c(C(F)(F)F)c1 (stereo not given)	-1.24%	-9.72%	-2.59%	-9.45%	-4.57%	1.32%	14%	-1.15%	3.16%	2.56%	-2.64%
COC(=O)c1ccc(S(=O)(=O)NCc2cccnc2N(C)C)cc1	-2.49%	17.7%	0.13%	-11%	-8.59%	-4.18%	4.67%	66.2%	-16.3%	16.5%	-6.7%
CN1CCN(c2ncc3c(=O)n(-c4cccc(F)c4)c(=O)[nH]c3n2)CC1	0.451%	13.2%	0.333%	-0.649%	-1.27%	7.1%	18.9%	-9.16%	4.25%	10.4%	92.2%
CNc1cc(CCNC(=O)c2cccnc2)nc(-c2ccncc2)n1	-1.87%	9.46%	12.1%	1.21%	-6.13%	2.09%	12%	-0.444%	4.3%	6.49%	-5.16%
CN(C)c1ccc(CN(CCCn2ccnc2)Cc2c[nH]cn2)cc1	-6.31%	17.6%	-10.4%	5.43%	3.16%	-6.26%	12.5%	8.69%	8.6%	19.5%	-30.5%
COc1ncccc1C(=O)N1CCC(CNC(C)=O)CC1	-4.18%	5.33%	-0.618%	3.6%	-2.43%	1.56%	6.28%	-6.88%	4.92%	13.6%	-5.96%
CCc1n[nH]c(C2CN(CC(=O)NCCc3ccsc3)CCO2)n1 (stereo not given)	-2.71%	5.48%	-4.4%	11.2%	5.09%	4.09%	1.42%	4.97%	1.07%	5%	-5.13%
Cc1cnccc1CN1C[C@@H](O)[C@H](Oc2ccccc2)C1	4.34%	-4.05%	6.12%	0.247%	0.593%	3.02%	3.28%	11.6%	2.15%	-1.3%	-12.9%
CC(C(=O)N1CCCN(c2ccc(C#N)cc2)CC1)n1ccnc1 (stereo not given)	-5.97%	15.8%	-5.83%	-1.34%	3.01%	6.13%	8.52%	-7.67%	8.33%	19.5%	-17.9%
CN(Cc1cc(-c2ccccc2)no1)C1CCCN(c2cccnn2)C1 (stereo not given)	-6.51%	-20.8%	0.498%	15.7%	-3.93%	-3.2%	2.37%	7.74%	15.5%	14.6%	18.5%
CC(=O)NCc1ccc(C(=O)N2CCCCC2Cn2cccn2)o1 (stereo not given)	-1.39%	27%	-1.91%	-5%	4.18%	-5.36%	14.4%	17.1%	1.98%	18.3%	-6.26%
CC1c2ncc(CN3CCN(C)CC3)n2CCN1CC1CC1 (stereo not given)	-1.8%	18.7%	-6.67%	5.11%	5.99%	-54.7%	6.33%	-3.72%	6.25%	17.5%	-8.05%
Cc1nn(C)c(C)c1C1CCCN1C(=O)CCc1cscn1 (stereo not given)	-2.32%	-5.26%	-4.9%	0.0636%	0.467%	0.36%	6.18%	-8.57%	1.48%	1.24%	2.83%
O=C(NCCCn1ccnc1)N1CCCC1c1ccncc1 (stereo not given)	-1.66%	-2.67%	-1.97%	-2.62%	-5.36%	1.56%	-1.57%	-1.17%	-0.546%	1.24%	5.86%
OC1(Cn2ccc3ccncc32)CCN(Cc2ccccn2)CC1	0.875%	6.76%	1.5%	0.0823%	-10.7%	2.55%	8.42%	17.6%	-1.07%	9.09%	-2.25%
COC(=O)c1ccc(N2CCN(CCC(=O)NC(N)=O)C(C)C2)cc1 (stereo not given)	-5.21%	15.8%	-4.81%	0.77%	-5.51%	-0.719%	-2.45%	5.46%	5.42%	13.6%	2.67%
CCn1cnnc1CNC(=O)CCC(=O)c1ccc2c(c1)OCCO2	-8.9%	16.2%	-8.33%	6.97%	6.7%	-10%	15.3%	11.5%	10.3%	23.5%	-8.22%
COCCN1CC[C@@H]2O[C@@H](COCC(=O)N3CCCC3)CC[C@@H]21	-3.65%	5.48%	-6.36%	2.85%	7.94%	-3.99%	3.85%	-31.2%	7.29%	13.6%	-5.05%
